Assay outcomes (PubChem BioAssay)
LmPK inhibitor: blocks Leishmania mexicana pyruvate kinase activity | purified LmPK, Kinase-Glo ATP luminescence, 1 h | Potency, µM (titrated, usually from 57.5 µM), usual class: inhibitors | Q27686 | 290,000 tested, 0.37% active | AID 1721
Target sequence (Q27686 whole entry, looked up): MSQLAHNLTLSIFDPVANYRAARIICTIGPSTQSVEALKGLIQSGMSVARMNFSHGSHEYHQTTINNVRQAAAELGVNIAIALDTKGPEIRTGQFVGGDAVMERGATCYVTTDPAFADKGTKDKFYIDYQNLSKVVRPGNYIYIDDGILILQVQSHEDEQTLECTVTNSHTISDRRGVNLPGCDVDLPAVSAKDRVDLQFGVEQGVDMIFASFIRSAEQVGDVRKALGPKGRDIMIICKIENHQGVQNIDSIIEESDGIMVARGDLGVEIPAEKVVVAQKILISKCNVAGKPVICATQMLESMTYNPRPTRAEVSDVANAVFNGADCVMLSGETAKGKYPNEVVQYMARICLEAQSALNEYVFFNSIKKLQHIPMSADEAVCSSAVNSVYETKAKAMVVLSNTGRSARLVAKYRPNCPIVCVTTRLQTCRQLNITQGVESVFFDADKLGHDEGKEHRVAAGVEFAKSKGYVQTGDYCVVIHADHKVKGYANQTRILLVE
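Screened at intermediate enzyme activity to detect both inhibitors and activators: LmPK at 0.1 nM, with a 0.5 nM enzyme column as activation reference. PEP 0.5 mM, ADP 0.1 mM; ATP detected by luminescence after 1 h.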
VACV Venus inh: vaccinia inhibition (Venus reporter) | Vaccinia virus Venus reporter expression, fluorescence | Potency, µM (titrated, usually from 36.5 µM), hits mostly inhibitors | 330,000 tested, 0.46% active | AID 720580; calls by dose curve; tested in A549 cells; further: nearly all actives have a fitted effect of over 30% in size
HCMV antiviral: human cytomegalovirus inhibition. HFF cells, HCMV-luciferase reporter, 72 h; active compounds read low. activity change, negative = inhibition, % at 57.5 µM. 410,000 tested, 4.5% active. AID 1259415; in the data active means activity change below about -60%; inconclusive means no clear call, values can overlap the other calls; inactive means above about -39%
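Human foreskin fibroblasts infected with luciferase-reporter HCMV at MOI 1 PFU/cell, compounds at two doses. Luciferase measured 72 h post infection; normalized to buffer-only basal and Salinomycin (10uM) controls.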
VACV mCherry inh: vaccinia inhibition (mCherry reporter). Vaccinia virus mCherry reporter infection, fluorescence. Potency, µM (titrated, usually from 36.5 µM), hits mostly inhibitors. 310,000 tested, 0.63% active. AID 720579; calls by dose curve; tested in A549 cells; further: nearly all actives have a fitted effect of over 35% in size
TbPYK inhibitor: inhibitors of Trypanosoma brucei pyruvate kinase | Potency, µM (top dose mostly 76.8 µM), most hits filed as inhibitors | 410,000 tested, 0.12% active | TbPYK enzyme, Kinase-Glo Plus ATP luminescence, 45 min | AID 624173; further: nearly all actives have a fitted effect of over 50% in size
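Luminescence from Kinase-Glo Plus, added after a 45-minute room-temperature reaction, served as the end-point read-out. The enzyme and substrate were preincubated with compound before ADP (130 uM final) initiated turnover. Concentration-effect curves came from normalized qHTS data.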
Each line names hits and unclear results; the compound was inactive in the other large screens; ! = not confirmed by another sample. Rows were chosen to be rich in hits. Some 5% of all compounds tested hit in one or more screens of this group. Unless noted, the call rests on the fitted dose curve; in most records, active means well fitted curve in the direction sought with a large enough effect; inconclusive means small, poorly fitted or top-dose-only effect, or another doubt; inactive means no such curve, though single readings can be large; an effect the other way counts as inactive or inconclusive.

COc1ccc(NS(=O)(=O)c2cc(NC(=O)c3cnc(C)cn3)ccc2N2CCCCC2)cc1	HCMV antiviral -73.8
O=S(=O)(c1cc(C(F)(F)F)ccc1Cl)N1CCN(c2ncnc3ccccc23)CC1	VACV Venus inh inconclusive, HCMV antiviral -82 (no result: LmPK inhibitor)
CCCNC(=O)c1ccc(COc2ccc(CCC)cc2OC)o1	HCMV antiviral -62
CCOC(=O)c1ccc(N2C(=O)c3n[nH]c(-c4cccs4)c3C2c2ccc(Cl)cc2Cl)cc1 (stereo not given)	VACV Venus inh inconclusive, HCMV antiviral -107, VACV mCherry inh inconclusive (no result: LmPK inhibitor)
COc1ccc(-c2nc3cc(NC(=O)COc4ccc(C)c(C)c4)ccc3o2)cc1	none (no result: LmPK inhibitor)
Cn1c(=O)c2c(nc(Cl)n2CCOc2ccccc2)n(C)c1=O	none (no result: VACV Venus inh, HCMV antiviral, VACV mCherry inh)
COc1cc(CC(=O)OCC(=O)c2ccc3c(c2)OCCO3)cc(OC)c1OC	VACV Venus inh inconclusive, HCMV antiviral -71.3, VACV mCherry inh inconclusive
N#C/C(=C/c1ccc(N2CCCCCC2)o1)c1cccc(F)c1	HCMV antiviral -81, TbPYK inhibitor inconclusive (no result: VACV Venus inh, VACV mCherry inh)
O=C(NNC1=Nc2ccccc2SC1)c1ccccc1F	VACV Venus inh inconclusive, HCMV antiviral -86
CC(CCc1ccccc1)NCCC#N (stereo not given)	none
Cc1ccc(C(C)(C)C)c(OCC(=O)NCCc2nc3ccccc3[nH]2)c1	none (no result: LmPK inhibitor)
O=C(O)CC(NC(=O)/C(=C/c1ccccc1)NC(=O)c1ccccc1)c1ccccc1 (stereo not given)	none
Cc1nn(CC(=O)N2CCN(c3cccc(C(F)(F)F)c3)CC2)c(=O)c2cccn12	VACV Venus inh inconclusive, HCMV antiviral -66.8!
Cc1ccc(NC(=O)CSc2nc3c(cc2C#N)C(=O)CCC3)cc1S(=O)(=O)N(C)C	HCMV antiviral -69
COc1ccc(CNC(=O)CCCN2C(=O)NC3(CCCC3)C2=O)cc1	none (no result: LmPK inhibitor, VACV Venus inh, VACV mCherry inh)
O=C(CCCc1nc(-c2ccc(Cl)cc2)no1)NC1CCCC1	HCMV antiviral -83.7
Cc1nn(Cc2ccc(Cl)cc2)c(C)c1NC(=O)C(c1ccccc1)c1ccccc1	HCMV antiviral -64.0
COC(=O)c1cnc(Oc2ccc(NC(=O)NC(=O)c3c(F)cccc3F)cc2)cc1C(F)(F)F	none
COc1cc(OC)cc(-c2nnc(NC(=O)CCS(=O)(=O)c3ccccc3)o2)c1	VACV Venus inh inconclusive, VACV mCherry inh 6.3µM (no result: LmPK inhibitor)
COc1cc(/C=N/Nc2snc(SC)c2C#N)cc(OC)c1OC	VACV Venus inh inconclusive, HCMV antiviral -86 (no result: VACV mCherry inh)
COc1cc(OC)cc(-c2nnc(SCC(=O)N(Cc3ccccc3)C(C)(C)C)o2)c1	HCMV antiviral -71, VACV mCherry inh inconclusive
O=C(NNC1=NCCCCC1)c1cccc([N+](=O)[O-])c1	VACV mCherry inh inconclusive
CCc1ccccc1N1CC(c2nc3ccccc3n2CCOc2ccc(Cl)c(C)c2)CC1=O (stereo not given)	VACV Venus inh inconclusive, HCMV antiviral -62 (no result: LmPK inhibitor)
COC(=O)c1c(N2C(=O)[C@H]3[C@@H](C2=O)[C@]2(C(=O)Nc4c(C)cccc42)N2CCC[C@@H]32)sc(C)c1C	none
O=C(c1ccc(S(=O)(=O)Nc2ccc(F)cc2)cc1)N1CCN(C(=O)c2ccco2)CC1	HCMV antiviral -68.7
CCN(CC)C(=O)Cn1cc(C(=O)C(=O)NCc2cccs2)c2ccccc21	none
CCN1/C(=C(\O)c2ccccc2)C(=O)c2ccccc2S1(=O)=O	VACV Venus inh inconclusive, HCMV antiviral -87.6
CCC(C)(C)c1ccc(OCCCC[n+]2ccc(C)cc2)c(C(C)(C)CC)c1	HCMV antiviral -97 (no result: VACV Venus inh, VACV mCherry inh)
Cc1ccccc1OC1CCN(C(=O)C2CCC(=O)N(C3CCCC3)C2)CC1 (stereo not given)	HCMV antiviral inconclusive (no result: VACV Venus inh, VACV mCherry inh)
O=C(Cc1ccc(-c2ccccc2)cc1)NCc1ccccc1	VACV Venus inh inconclusive, HCMV antiviral -83, VACV mCherry inh inconclusive
N#Cc1cc2c(nc1SCC(=O)Nc1ccc(Cl)cc1)C1CCN2CC1	HCMV antiviral -91 (no result: VACV Venus inh, VACV mCherry inh)
COCCN(Cc1cccs1)S(=O)(=O)c1csc(C(N)=O)c1	none (no result: VACV Venus inh, VACV mCherry inh)
CC(=O)NCCc1nc2cc(NC(=O)Nc3ccccc3)ccc2n1C	none (no result: VACV Venus inh, VACV mCherry inh)
O=C(O)CSc1ncnc2sc(-c3ccccc3)cc12	none
CC1CN(S(=O)(=O)c2ccc(C(=O)Nc3nnc(-c4ccco4)o3)cc2)CC(C)O1 (stereo not given)	none
CCN(C(=O)CSc1nnc(-c2ccccc2F)n1N)c1c(N)n(Cc2ccccc2)c(=O)[nH]c1=O	none (no result: LmPK inhibitor, VACV Venus inh, VACV mCherry inh)
CCOC(=O)Nc1ccc2c(c1)C(=NNC(N)=S)c1ccccc1-2	VACV Venus inh 15.8µM, HCMV antiviral inconclusive, VACV mCherry inh 11.2µM (no result: LmPK inhibitor)
COc1cc(/C=C2\N=C(c3ccccc3)NNC2=O)cc(OC)c1OC	HCMV antiviral -81.1
CCOc1ccc(NC(=O)C2CCN(S(=O)(=O)c3c(C)noc3/C=C/c3ccco3)CC2)cc1	HCMV antiviral -78 (no result: LmPK inhibitor)
COc1ccc(OC)c(NC(=S)NN2CCOCC2)c1	HCMV antiviral -102.3
CCOc1ccc(C(=O)Nc2cnn(Cc3ccc(Cl)c(Cl)c3)c2)cc1	HCMV antiviral -70 (no result: VACV Venus inh, VACV mCherry inh)
CCOC(=O)N1CCN(S(=O)(=O)c2cc(Br)cc3c2N(C(=O)CC)CC3)CC1	none
COc1ccc(NS(=O)(=O)c2cc(NC(=O)c3ccco3)ccc2N2CCCCC2)cc1	VACV Venus inh inconclusive, HCMV antiviral -75.9, VACV mCherry inh inconclusive
Cc1cc(C)n(-c2nc(SCCN3CCOCC3)c3c4c(sc3n2)CCCC4)n1	none (no result: LmPK inhibitor)
CCN1C(C(=O)c2ccccc2)=C(OC(=O)COc2ccccc2)c2ccccc2S1(=O)=O	HCMV antiviral -60.2 (no result: LmPK inhibitor)
CCn1ccnc1CN(C)Cc1cn(-c2ccc(C)cc2)nc1-c1cccc(C)c1	none
CC(C)(C)c1ccc(C(=O)NCCc2csc(-c3ccc(Cl)cc3)n2)cc1	none (no result: LmPK inhibitor)
CN(Cc1ccccc1)c1nc(-c2ccc(F)cc2)cc(C(F)(F)F)n1	none (no result: LmPK inhibitor)
O=C(/C=C/c1ccc(Cl)cc1Cl)NC(=S)Nc1ccc(CN2CCOCC2)cc1	VACV mCherry inh inconclusive
Oc1ccccc1-c1nc(NCc2ccco2)c2ccccc2n1	none (no result: VACV Venus inh, VACV mCherry inh)
O=C(Nc1ccn(Cc2ccccc2F)n1)c1ccc(COc2ccc(Br)cc2)cc1	HCMV antiviral -103 (no result: VACV Venus inh, VACV mCherry inh)
CCOC(=O)C(C)Oc1cccc2c(=O)n(CC(=O)NCc3ccc4c(c3)OCO4)ccc12 (stereo not given)	VACV Venus inh inconclusive, VACV mCherry inh 100µM
COCCCNC(=O)c1sc2nc(C)c(C(=O)Nc3ccc(Cl)cc3)c(-c3ccc(Br)cc3)c2c1N	HCMV antiviral -76 (no result: LmPK inhibitor)
Cc1cc(Cl)ccc1OCC(=O)NC(=S)Nc1ccc(Cl)cn1	none (no result: VACV Venus inh, VACV mCherry inh)
